Assay outcomes (PubChem BioAssay)
Shown are actives, neighbours in structure and some others; about 4.7% of the full set was active somewhere.
PfHsp90 yeast 2 = growth inhibition of PfHsp90-expressing yeast, primary screen, antimalarial PfHsp90 inhibitor project, S. cerevisiae, BacTiter-Glo luminescence, single point, set 2. BacTiter-Glo ATP, 48 h; yeast lacking PDR1 and PDR3 efflux regulators. inhibition, % at 9.4 µM. actives 0.32% (n = 310,000). AID 504621, 2011;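 active means every replicate shows inhibition above about 80%, whatever the replicate mean, limit read from the data; inconclusive means mean inhibition reaches the set limit but some replicate falls short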
ATG4B inhibitor = ATG4B protease inhibitors, primary screen, biochemical, fluorescence, uHTS; ATG4B cleavage of LC3-PLA2, NBD-HPC fluorescence, 1 h; actives 0.51% (n = 340,000); Cysteine protease ATG4B (Homo sapiens), Q9Y4P1; inhibition, % at 8.33 µM; AID 504462, 2011; in the data active means inhibition above about 40%
Target sequence (Q9Y4P1 whole entry, looked up): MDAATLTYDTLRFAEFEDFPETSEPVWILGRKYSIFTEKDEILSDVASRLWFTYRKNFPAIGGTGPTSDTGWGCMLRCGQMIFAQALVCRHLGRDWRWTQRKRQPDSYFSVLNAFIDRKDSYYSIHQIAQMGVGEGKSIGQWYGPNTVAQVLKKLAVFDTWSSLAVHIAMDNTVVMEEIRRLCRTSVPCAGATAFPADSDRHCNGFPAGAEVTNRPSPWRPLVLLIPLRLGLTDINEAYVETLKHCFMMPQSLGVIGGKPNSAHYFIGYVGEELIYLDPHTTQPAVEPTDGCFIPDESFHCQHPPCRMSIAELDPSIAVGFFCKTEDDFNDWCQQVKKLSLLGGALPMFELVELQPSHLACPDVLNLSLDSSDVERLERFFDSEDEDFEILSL
tim23-1 inh = growth inhibitors of tim23-1 mutant yeast, primary screen, luminescence, uHTS | S. cerevisiae tim23-1 growth, BacTiter-Glo luminescence, 24 h | inhibition, % at 20 µM | actives 1.3% (n = 330,000) | AID 463212, 2010;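 active means growth inhibition of the mutant yeast at or above 50%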;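 further: temperature-sensitive mutant grown at 25 °C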
TIM10 inh = growth inhibitors of isogenic TIM10 control yeast, primary screen, counter-screen for tim10-1 yeast inhibitor project, luminescence, uHTS; S. cerevisiae TIM10 strain growth, BacTiter-Glo luminescence, 24 h; inhibition, % at 10 µM; actives 1.4% (n = 330,000);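 active means inhibition of 40% or more at the single tested concentration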;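 further: wild-type TIM10 isogenic control strain grown at permissive 25 °C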
SKKanGAS inh = S. pyogenes SKKanGAS growth inhibitors in kanamycin, primary screen, streptokinase expression inhibitor project, SKKanGAS strain, BacTiter-Glo luminescence | actives 1.3% (n = 300,000) | 6 h | inhibition, % at 7.5 µM;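 active means mean replicate score, as percent of positive control median, at least 50; inconclusive means mean below 50 but one replicate at or above 50; inactive means mean and every replicate below 50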;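 further: strain carries kanamycin resistance gene driven by streptokinase promoter and grows in 40 µg/ml kanamycin; loss of luminescence reflects streptokinase promoter inhibition or plain growth inhibition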
tim10-1 inh = growth inhibitors of tim10-1 mutant yeast, primary screen, luminescence, uHTS. S. cerevisiae tim10-1 ts strain growth, BacTiter-Glo, 24 h. inhibition, % at 20 µM. actives 2.2% (n = 330,000);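 active means inhibition of at least 40%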;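 further: mutant grown at 25 °C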
tim10-1 confirm = growth inhibitors of tim10-1 mutant yeast, confirmation, single concentration, luminescence, S. cerevisiae; shares compounds with tim10-1 inh; S. cerevisiae tim10-1 ts strain growth, BacTiter-Glo, 24 h; inhibition, % at 20 µM; actives 56% (n = 7,400); AID 463213, 2010;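 active means inhibition of yeast growth at or above a set limit in either of two repeat tests at 20 µM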;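 further: tim10-1 mutant grown at permissive 25 °C to find synthetic lethal compounds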
TIM10 conf = growth inhibitors of wild-type TIM10 yeast, confirmation, counter-screen for tim10-1 synthetic lethality project, single concentration, luminescence, S. cerevisiae | inhibition, % at 10 µM | AID 463215, 2010 | S. cerevisiae tim10 strain growth, BacTiter-Glo luminescence, 24 h | actives 63% (n = 4,600) | shares compounds with TIM10 inh;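 active means inhibition of yeast growth at or above a set limit in either of two replicates at 10 µM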; further: this counterscreen used the strain with wild-type TIM10
tim23-1 conf = tim23-1 mutant yeast growth inhibitors, confirmation, luminescence, single concentration; shares compounds with tim23-1 inh; S. cerevisiae tim23-1 growth, BacTiter-Glo luminescence, 24 h; inhibition, % at 20 µM; actives 83% (n = 4,400);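 active means inhibition above about 39% in either of two replicate wells at 20 µM, limit read from the data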;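 further: temperature-sensitive tim23-1 mutant grown at 25 °C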
Hits are given with their value; 0 = inactive; ? = inconclusive; - = no result given.

SMILES	PfHsp90 yeast 2	ATG4B inhibitor	tim23-1 inh	TIM10 inh	SKKanGAS inh	tim10-1 inh	tim10-1 confirm	TIM10 conf	tim23-1 conf
O=C(CNC(=O)c1ccc(Cl)cc1)N/N=C/c1cccnc1	0	0	0	0	0	0	-	-	-
COc1cc(C(=O)ONC(=O)c2ccc(OC(F)F)cc2)cc(OC)c1OC	0	0	0	0	0	0	-	-	-
COc1ccc(-c2cc(C3CCN(CC(O)C(F)(F)F)CC3)[nH]n2)cc1 (stereo not given)	0	0	0	0	0	0	-	-	-
CC(C)CC(=O)N1CCN(CC2CC=CCC2)CC1 (stereo not given)	0	0	0	0	0	0	-	-	-
C/C(=N\NC(=O)c1ccc(CN2CCc3ccccc3C2)cc1)c1ccccc1O	0	0	74.1	45.3	0	46.5	0	48.2	78.6
CC(C)OC(=O)n1c(=S)oc2ccccc21	0	0	76	47	0	53	37	0	67
CCOC(=O)C1CCCN(C(=O)c2ccc3c(c2)OCO3)C1 (stereo not given)	-	0	0	0	0	0	-	-	-
CN(C)C(=O)COC(=O)c1ccccc1Nc1ccc(SC(F)F)cc1	0	0	0	0	0	0	-	-	-
Cc1cc(C)n(/N=C/c2cc(Cl)cc(Cl)c2O)c(=O)c1	0	0	61	0	0	48	0	-	72
CCOC(=O)c1c(C)n(C)c2ccc(O)c(CN(C)C)c12	0	0	0	0	0	0	-	-	-
CCOC(=O)N1CCC(N2CC34C=CC(O3)C(C(=O)Nc3ccc(C(C)C)cc3)C4C2=O)CC1 (stereo not given)	0	0	0	0	-	0	-	-	-
CCOC(=O)C1C(=O)CC(C)(O)C(C(=O)OCC)C1c1ccccc1 (stereo not given)	0	0	0	0	0	0	-	-	-
Cc1cc(=O)oc2cc3c(cc12)OCCO3	0	0	0	0	0	0	-	-	-
Cc1ccc(N=c2ssnc2Cl)cc1	93.1	0	66.0	0	0	64.4	63.2	-	90.2
O=C(Nc1ccc(Br)c(C(F)(F)F)c1)c1ccccc1	0	0	73	68	0	58	50	0	78
COc1cccc(NC(=O)C2CC(=O)n3cnnc3S2)c1 (stereo not given)	0	0	60.7	41.0	-	43.1	33.0	0	58.8
CC[C@@H]1CC=C[C@H]2[C@H]1C(=O)N(Cc1ccccc1)[C@H]2c1cc(C)ccc1F	-	-	51	50	58	55	35	38	54
CCCc1cc(C(N)=O)c(NC(=O)c2ccoc2C)s1	0	0	65	0	0	47	34	-	68
Cc1cc2nc3ccc(N(C)C)cc3nc2cc1N	0	0	50.3	70.4	0	45.8	57.7	72.8	40.7
Nc1nnc(CCOc2ccccc2Cl)s1	-	0	0	0	0	0	-	-	-
CCOc1ccc(NC(=S)N2CCCC2)cc1	0	0	0	0	-	0	-	-	-
Cc1ccc(/C(N)=N/OC(=O)c2ccc(Cl)cc2Cl)cc1	0	0	79.7	87.7	0	47.4	0	0	43.5
COc1ccc(S(=O)(=O)N(C)C)cc1NC(=O)CSc1nc(N)cc(N)n1	0	0	0	0	0	0	-	-	-
O=S(=O)(c1cccc(-c2nc3ccccc3s2)c1)N1CCOCC1	-	0	53	43	0	41	40	30	40
O=C(O)CN1C(=O)S/C(=C\c2cccnc2)C1=O	0	0	0	0	0	0	-	-	-
SMILES	PfHsp90 yeast 2	ATG4B inhibitor	tim23-1 inh	TIM10 inh	SKKanGAS inh	tim10-1 inh	tim10-1 confirm	TIM10 conf	tim23-1 conf
O=c1oc(/C=C/c2ccc([N+](=O)[O-])s2)nc2ccccc12	0	0	54	0	0	60	46	-	45
CC(C)Oc1ccccc1OCCCOc1cccc2cccnc12	0	0	0	0	0	0	-	-	-
Cc1ccc2cc3cc(C(=O)NCCCN4CCc5ccccc5C4)oc3nc2c1	0	0	0	64	0	51	35	0	-
CCOc1ccc2nc(SC3CC(=O)N(c4ccc(OC)cc4)C3=O)sc2c1 (stereo not given)	-	0	0	0	0	0	-	-	-
O=C(NC(=S)N1CCc2ccccc21)c1ccc(Br)o1	-	0	64	67	0	62	56	57	66
O=c1oc(-c2ccc(Br)o2)nc2ccccc12	-	0	54	0	0	46	0	-	60
COc1ccccc1C(=O)O/N=C(\N)c1ccc(Cl)cc1	0	0	64.5	0	0	50.1	44.6	-	54.5
O=C(CC(=O)c1c(F)cccc1Cl)c1ccccc1O	0	0	63	0	0	52	0	-	64
COc1ccc(NC(=O)CCC(=O)N/N=C/c2ccc([N+](=O)[O-])s2)cc1	116	0	62	83	0	50	39	0	62
CCCC(O)(c1ccc(OC)cc1)C(CN1CCOCC1)c1ccc(Cl)cc1 (stereo not given)	0	0	0	0	0	0	-	-	-
c1cncc(-c2noc(-c3cccc4ccccc34)n2)c1	-	0	0	0	0	0	-	-	-
CCc1cc2ccc(C)cc2nc1SCC(=O)NNC(=O)c1ccco1	0	0	0	42	0	40	0	0	-
CCN(CC)S(=O)(=O)c1ccc(N2CCOCC2)c(NC(=O)Cc2ccc(Cl)cc2)c1	0	0	0	0	0	0	-	-	-
O=C(Nc1cc(Cl)cc(Cl)c1)c1cccc(OC(F)F)c1	-	0	85	68	0	79	79	66	72
O=C1CC(c2ccc3c(c2)OCCO3)Oc2ccccc21 (stereo not given)	0	0	0	0	0	0	-	-	-
CCOC(=O)N/N=C\c1ccc(C)s1	0	0	0	0	0	0	-	-	-
Cc1nc2c(ccc3nc(NC(=O)C4CC4)sc32)s1	-	0	68	65	0	53	54	54	71
CC1=CC(=O)C=C(C)C1=NOc1ccc([N+](=O)[O-])cc1	0	0	56.8	46.7	0	62.0	65.5	38.0	69.2
